# Experimental data reported in paper PMC7862700, “An all-to-all approach to the identification of sequence-specific readers for epigenetic DNA modifications on cytosine”.
# Experiments:
# Experiment in all cases: DAPPL (digital affinity profiling via proximity ligation, sequencing); 10 mM Tris-HCl pH 7.5, 50 mM NaCl, 1 mM DTT, 4% glycerol, room temperature, 30 min; GST-TFs on glutathione beads, 16-mer random dsDNA library, 0.1% formaldehyde crosslink after washing; high values mean tight binding
# FLI1 = biological target: T1, FLI1 (Homo sapiens, UniProt Q01543 1-452); conditions: protein: recombinant; tags: N-terminal GST; dsDNA, one strand shown
# T1 sequence: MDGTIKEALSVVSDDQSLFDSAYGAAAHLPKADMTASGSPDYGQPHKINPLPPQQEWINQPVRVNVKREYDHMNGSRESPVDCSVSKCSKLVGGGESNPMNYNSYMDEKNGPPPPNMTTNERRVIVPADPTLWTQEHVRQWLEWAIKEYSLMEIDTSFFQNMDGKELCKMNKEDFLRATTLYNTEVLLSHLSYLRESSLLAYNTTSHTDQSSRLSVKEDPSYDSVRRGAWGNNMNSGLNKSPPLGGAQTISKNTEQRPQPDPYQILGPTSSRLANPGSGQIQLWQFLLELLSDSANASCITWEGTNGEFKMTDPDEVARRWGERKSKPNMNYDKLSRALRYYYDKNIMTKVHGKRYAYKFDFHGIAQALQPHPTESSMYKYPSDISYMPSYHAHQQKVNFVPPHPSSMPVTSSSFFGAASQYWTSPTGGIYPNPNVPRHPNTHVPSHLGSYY
# In short: (§1)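 In yeast, human transcription factors were expressed with a GST fusion, then pulled down on glutathione beads and given DNA barcodes. Pooled with a tag-only sample, they were exposed to 200 nmole of a 16-mer random double-stranded DNA library (Tris/NaCl/DTT/glycerol buffer, room temperature, 30 min), washed, crosslinked with 0.1% formaldehyde, proximity-ligated using BsaI/T4 ligase for 1 h at 37 °C, PCR-amplified and read on an Illumina NextSeq500. Each hexamer's frequency of reads for a factor, divided by the matching frequency for the tag-only sample, gives the binding signal.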
# ELK1 = biological target: T2, ELK1 (Homo sapiens, UniProt P19419 1-428); conditions: protein: recombinant; tags: N-terminal GST; dsDNA, one strand shown
# T2 sequence: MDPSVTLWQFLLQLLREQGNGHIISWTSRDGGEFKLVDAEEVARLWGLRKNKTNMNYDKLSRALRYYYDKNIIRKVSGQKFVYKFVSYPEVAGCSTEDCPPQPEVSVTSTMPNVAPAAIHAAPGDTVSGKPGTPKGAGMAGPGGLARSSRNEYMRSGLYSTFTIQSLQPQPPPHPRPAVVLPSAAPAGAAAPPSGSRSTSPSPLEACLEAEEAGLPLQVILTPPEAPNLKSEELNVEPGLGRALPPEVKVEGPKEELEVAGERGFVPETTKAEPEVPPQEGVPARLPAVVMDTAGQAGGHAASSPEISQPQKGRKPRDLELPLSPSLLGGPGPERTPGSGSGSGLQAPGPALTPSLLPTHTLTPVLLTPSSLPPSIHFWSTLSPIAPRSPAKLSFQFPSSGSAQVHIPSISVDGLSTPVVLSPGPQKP
# In short: as §1
# GABPA = biological target: T3, GABPA (Homo sapiens, UniProt Q06546 1-454); conditions: protein: recombinant; tags: N-terminal GST; dsDNA, one strand shown
# T3 sequence: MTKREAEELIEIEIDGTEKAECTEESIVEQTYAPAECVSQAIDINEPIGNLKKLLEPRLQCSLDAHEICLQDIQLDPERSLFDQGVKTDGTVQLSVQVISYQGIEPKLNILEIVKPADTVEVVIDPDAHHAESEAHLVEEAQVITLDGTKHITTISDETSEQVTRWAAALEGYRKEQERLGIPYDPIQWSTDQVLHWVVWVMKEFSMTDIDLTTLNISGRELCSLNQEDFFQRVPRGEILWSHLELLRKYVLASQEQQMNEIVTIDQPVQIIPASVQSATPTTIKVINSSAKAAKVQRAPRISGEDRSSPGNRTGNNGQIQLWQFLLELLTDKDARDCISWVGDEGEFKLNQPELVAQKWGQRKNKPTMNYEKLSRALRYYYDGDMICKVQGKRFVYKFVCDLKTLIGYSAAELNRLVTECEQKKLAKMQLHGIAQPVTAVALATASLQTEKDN
# In short: as §1
# ERG = biological target: T4, ERG (Homo sapiens, UniProt P11308 1-479); conditions: protein: recombinant; tags: N-terminal GST; dsDNA, one strand shown
# T4 sequence: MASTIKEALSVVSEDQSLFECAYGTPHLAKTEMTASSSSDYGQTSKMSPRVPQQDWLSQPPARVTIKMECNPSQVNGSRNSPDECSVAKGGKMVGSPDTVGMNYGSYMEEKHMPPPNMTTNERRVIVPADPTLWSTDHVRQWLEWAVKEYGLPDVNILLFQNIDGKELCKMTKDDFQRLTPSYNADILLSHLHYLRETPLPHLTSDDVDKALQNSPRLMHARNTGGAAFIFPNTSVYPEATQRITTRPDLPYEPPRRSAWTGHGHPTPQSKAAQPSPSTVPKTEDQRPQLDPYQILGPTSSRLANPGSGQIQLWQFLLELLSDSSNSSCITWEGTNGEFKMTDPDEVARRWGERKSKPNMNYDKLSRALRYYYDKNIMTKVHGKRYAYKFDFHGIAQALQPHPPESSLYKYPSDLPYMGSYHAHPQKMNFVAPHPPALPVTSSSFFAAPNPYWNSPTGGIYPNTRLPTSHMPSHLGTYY
# In short: as §1
# ELF1 = ELF1 (Homo sapiens, UniProt P32519 1-619); conditions: protein: recombinant; tags: N-terminal GST; dsDNA, one strand shown
# Chain of ELF1 (P32519 whole entry): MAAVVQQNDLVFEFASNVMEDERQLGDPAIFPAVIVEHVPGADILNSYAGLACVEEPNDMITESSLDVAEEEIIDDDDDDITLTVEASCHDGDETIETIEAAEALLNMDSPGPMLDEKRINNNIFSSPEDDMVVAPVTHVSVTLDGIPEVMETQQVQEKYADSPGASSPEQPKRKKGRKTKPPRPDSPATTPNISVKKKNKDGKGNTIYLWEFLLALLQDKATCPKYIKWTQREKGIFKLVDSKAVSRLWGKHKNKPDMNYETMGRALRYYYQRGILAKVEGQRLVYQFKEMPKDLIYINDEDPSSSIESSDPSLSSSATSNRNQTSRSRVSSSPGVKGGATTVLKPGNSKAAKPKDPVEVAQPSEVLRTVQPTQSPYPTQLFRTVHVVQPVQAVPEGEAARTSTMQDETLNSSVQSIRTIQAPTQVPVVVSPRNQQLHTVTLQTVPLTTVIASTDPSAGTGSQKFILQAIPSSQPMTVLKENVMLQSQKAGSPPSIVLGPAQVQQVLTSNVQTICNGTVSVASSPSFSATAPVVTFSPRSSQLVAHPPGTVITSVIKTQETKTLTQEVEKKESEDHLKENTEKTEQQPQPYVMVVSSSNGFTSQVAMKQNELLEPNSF
# In short: as §1
# EHF = biological target: T5, EHF (Homo sapiens, UniProt Q9NZC4 1-300); conditions: protein: recombinant; tags: N-terminal GST; dsDNA, one strand shown
# T5 sequence: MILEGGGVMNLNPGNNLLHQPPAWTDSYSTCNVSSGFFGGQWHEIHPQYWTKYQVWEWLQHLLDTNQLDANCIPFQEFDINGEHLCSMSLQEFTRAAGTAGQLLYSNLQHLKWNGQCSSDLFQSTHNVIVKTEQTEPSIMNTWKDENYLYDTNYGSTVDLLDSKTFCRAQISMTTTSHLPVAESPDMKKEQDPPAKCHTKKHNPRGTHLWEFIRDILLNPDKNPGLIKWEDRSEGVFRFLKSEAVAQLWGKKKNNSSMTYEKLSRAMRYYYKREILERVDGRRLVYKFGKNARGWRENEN
# In short: as §1
# SPI1 = SPI1 (Homo sapiens, UniProt P17947 1-270); conditions: protein: recombinant; tags: N-terminal GST; dsDNA, one strand shown
# In short: as §1
# SPIB = SPIB (Homo sapiens, UniProt Q01892 1-262); conditions: protein: recombinant; tags: N-terminal GST; dsDNA, one strand shown
# Chain of SPIB (Q01892 whole entry): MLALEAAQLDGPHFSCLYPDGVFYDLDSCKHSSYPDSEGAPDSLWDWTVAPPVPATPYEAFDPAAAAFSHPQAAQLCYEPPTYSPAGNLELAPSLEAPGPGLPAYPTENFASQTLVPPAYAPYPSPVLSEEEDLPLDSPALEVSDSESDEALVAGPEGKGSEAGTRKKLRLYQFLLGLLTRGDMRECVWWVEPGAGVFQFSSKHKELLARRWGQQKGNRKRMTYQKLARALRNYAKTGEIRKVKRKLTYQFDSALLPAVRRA
# In short: as §1
# ELK3 = biological target: T6, ELK3 (Homo sapiens, UniProt P41970 1-407); conditions: protein: recombinant; tags: N-terminal GST; dsDNA, one strand shown
# T6 sequence: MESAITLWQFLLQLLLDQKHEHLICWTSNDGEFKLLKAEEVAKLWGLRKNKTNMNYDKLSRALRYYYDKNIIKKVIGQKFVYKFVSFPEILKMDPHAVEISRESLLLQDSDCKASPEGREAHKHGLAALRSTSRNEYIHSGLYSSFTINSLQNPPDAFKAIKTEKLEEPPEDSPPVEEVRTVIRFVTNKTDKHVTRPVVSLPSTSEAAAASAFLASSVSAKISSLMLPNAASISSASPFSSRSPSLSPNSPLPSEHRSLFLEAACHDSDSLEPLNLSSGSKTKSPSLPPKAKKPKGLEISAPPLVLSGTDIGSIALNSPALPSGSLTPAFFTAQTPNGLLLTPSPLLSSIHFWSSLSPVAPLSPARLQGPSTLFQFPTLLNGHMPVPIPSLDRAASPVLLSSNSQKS
# In short: as §1
# FEV = biological target: T7, FEV (Homo sapiens, UniProt Q99581 1-238); conditions: protein: recombinant; tags: N-terminal GST; dsDNA, one strand shown
# T7 sequence: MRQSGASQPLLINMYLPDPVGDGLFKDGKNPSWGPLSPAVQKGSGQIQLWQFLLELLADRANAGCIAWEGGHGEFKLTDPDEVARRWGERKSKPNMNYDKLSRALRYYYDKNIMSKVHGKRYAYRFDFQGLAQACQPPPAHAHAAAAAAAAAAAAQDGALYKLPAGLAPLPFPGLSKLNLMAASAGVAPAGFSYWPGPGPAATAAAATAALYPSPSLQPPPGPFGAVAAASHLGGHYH
# In short: as §1
# ETV5 = ETV5 (Homo sapiens, UniProt P41161 1-510); conditions: protein: recombinant; tags: N-terminal GST; dsDNA, one strand shown
# Chain of ETV5 (P41161 whole entry): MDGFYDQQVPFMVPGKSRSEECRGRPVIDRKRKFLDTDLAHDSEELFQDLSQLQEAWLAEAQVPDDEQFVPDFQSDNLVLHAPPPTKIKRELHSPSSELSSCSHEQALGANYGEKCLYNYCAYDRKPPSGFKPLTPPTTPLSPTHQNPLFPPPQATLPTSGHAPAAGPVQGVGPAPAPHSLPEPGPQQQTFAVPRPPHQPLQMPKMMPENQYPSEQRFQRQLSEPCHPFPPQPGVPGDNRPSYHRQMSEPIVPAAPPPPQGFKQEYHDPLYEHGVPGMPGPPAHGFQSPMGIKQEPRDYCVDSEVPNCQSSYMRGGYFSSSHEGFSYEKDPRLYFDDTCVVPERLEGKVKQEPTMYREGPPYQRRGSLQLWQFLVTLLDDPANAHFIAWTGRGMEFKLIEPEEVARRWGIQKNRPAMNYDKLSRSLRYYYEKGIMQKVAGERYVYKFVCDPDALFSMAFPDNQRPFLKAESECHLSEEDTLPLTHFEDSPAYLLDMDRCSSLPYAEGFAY
# In short: as §1
# HSF1 = HSF1 (Homo sapiens, UniProt Q00613 1-529); conditions: protein: recombinant; tags: N-terminal GST; chain copies: 3; dsDNA, one strand shown
# Chain of HSF1 (Q00613 whole entry): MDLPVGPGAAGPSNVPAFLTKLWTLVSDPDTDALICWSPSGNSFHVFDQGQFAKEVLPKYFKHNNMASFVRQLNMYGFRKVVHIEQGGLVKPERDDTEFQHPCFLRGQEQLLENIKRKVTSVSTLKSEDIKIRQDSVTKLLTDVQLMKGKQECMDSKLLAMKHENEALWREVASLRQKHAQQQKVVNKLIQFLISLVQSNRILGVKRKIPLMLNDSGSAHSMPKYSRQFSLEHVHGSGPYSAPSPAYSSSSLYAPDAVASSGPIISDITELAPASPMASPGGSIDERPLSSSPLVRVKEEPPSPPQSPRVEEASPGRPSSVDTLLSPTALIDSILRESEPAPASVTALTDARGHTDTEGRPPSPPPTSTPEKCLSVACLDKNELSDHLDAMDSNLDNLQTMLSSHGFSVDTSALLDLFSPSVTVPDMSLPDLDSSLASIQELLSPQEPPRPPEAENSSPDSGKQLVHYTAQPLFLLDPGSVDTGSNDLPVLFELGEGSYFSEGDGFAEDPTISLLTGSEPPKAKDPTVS
# In short: as §1
# SPIC = biological target: T8, SPIC (Homo sapiens, UniProt Q8N5J4 1-248); conditions: protein: recombinant; tags: N-terminal GST; dsDNA, one strand shown
# T8 sequence: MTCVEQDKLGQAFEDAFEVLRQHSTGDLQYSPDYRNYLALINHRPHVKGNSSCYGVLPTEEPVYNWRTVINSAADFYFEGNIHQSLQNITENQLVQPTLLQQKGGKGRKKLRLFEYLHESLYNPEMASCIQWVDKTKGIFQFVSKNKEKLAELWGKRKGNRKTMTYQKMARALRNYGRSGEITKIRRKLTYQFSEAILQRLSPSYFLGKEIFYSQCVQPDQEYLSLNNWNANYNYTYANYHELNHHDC
# In short: as §1
# ELF4 = ELF4 (Homo sapiens, UniProt Q99607 1-663); conditions: protein: recombinant; tags: N-terminal GST; dsDNA, one strand shown
# Chain of ELF4 (Q99607 whole entry): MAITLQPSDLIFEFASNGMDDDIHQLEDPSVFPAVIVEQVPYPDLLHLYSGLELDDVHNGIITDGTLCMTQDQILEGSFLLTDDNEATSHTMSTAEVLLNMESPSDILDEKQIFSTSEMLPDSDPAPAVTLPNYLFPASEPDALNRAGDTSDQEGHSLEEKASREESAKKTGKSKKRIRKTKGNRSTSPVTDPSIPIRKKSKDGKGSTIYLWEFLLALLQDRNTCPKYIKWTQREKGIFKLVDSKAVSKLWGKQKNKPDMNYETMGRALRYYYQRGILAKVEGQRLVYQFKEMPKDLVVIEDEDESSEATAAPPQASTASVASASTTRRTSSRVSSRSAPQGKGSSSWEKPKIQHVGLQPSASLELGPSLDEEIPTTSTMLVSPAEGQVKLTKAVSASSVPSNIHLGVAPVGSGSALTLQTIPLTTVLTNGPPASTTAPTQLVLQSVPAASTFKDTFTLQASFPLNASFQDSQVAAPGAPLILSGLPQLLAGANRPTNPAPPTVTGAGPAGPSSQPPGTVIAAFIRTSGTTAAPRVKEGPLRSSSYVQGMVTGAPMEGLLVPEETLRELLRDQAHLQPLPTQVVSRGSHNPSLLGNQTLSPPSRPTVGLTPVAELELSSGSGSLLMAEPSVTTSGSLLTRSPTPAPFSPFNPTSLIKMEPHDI
# In short: as §1
# ELK4 = biological target: T9, ELK4 (Homo sapiens, UniProt P28324-2 1-405); conditions: protein: recombinant; tags: N-terminal GST; dsDNA, one strand shown
# T9 sequence: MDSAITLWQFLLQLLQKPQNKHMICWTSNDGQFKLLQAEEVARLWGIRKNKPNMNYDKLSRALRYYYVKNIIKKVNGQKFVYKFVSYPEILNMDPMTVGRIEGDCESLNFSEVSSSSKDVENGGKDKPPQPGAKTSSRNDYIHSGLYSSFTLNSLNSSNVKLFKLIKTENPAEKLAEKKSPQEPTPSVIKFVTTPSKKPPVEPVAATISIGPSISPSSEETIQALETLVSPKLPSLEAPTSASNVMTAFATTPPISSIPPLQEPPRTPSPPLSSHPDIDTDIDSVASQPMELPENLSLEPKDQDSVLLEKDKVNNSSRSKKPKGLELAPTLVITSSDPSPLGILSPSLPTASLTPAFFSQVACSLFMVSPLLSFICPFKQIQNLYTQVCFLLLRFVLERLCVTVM
# In short: as §1
# ETV2 = biological target: T10, ETV2 (Homo sapiens, UniProt O00321 1-342); conditions: protein: recombinant; tags: N-terminal GST; dsDNA, one strand shown
# T10 sequence: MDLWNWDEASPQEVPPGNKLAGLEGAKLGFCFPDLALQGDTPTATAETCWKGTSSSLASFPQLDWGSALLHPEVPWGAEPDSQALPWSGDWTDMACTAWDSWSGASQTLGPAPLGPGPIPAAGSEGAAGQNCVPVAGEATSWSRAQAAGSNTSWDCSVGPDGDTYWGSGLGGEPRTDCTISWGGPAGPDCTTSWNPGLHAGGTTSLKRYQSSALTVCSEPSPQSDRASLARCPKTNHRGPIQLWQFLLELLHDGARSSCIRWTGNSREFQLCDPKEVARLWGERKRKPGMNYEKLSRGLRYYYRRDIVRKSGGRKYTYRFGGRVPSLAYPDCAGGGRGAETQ
# In short: as §1
# ELF3 = biological target: T11, ELF3 (Homo sapiens, UniProt P78545 1-371); conditions: protein: recombinant; tags: N-terminal GST; dsDNA, one strand shown
# T11 sequence: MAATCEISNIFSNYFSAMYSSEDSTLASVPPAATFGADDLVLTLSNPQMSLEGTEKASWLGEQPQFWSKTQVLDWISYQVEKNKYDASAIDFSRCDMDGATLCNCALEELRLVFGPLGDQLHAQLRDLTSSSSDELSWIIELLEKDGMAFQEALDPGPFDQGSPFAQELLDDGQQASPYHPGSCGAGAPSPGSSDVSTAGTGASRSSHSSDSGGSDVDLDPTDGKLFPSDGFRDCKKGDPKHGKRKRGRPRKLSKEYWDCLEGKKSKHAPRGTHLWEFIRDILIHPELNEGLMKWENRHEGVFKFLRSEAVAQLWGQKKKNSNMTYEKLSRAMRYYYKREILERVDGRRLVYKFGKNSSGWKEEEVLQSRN
# In short: as §1
# CRX = CRX (Homo sapiens, UniProt O43186 1-299); conditions: protein: recombinant; tags: N-terminal GST; dsDNA, one strand shown
# Chain of CRX (O43186 whole entry): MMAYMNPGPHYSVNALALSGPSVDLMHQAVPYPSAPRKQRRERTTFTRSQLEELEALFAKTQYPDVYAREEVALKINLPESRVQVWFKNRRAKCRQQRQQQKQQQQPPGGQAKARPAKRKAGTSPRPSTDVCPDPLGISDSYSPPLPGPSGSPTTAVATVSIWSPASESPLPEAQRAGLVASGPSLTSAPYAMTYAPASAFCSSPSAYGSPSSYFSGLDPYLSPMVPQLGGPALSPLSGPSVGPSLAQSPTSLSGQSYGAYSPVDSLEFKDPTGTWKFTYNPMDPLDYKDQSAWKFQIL
# In short: as §1
# ETV1 = ETV1 (Homo sapiens, UniProt P50549 1-477); conditions: protein: recombinant; tags: N-terminal GST; dsDNA, one strand shown
# Chain of ETV1 (P50549 whole entry): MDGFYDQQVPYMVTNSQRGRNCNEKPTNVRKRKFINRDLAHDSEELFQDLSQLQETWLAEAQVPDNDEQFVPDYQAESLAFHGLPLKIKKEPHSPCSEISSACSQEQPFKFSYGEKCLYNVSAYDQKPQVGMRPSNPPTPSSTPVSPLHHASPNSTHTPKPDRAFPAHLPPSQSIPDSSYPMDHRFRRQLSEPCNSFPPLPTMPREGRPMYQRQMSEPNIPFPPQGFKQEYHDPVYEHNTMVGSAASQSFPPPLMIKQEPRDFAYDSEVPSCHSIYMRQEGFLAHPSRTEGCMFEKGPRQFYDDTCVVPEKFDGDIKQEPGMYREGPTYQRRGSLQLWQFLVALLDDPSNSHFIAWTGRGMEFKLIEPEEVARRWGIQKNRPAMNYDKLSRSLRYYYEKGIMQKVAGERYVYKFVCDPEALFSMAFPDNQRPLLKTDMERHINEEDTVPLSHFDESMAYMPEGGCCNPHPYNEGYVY
# In short: as §1
sequence,measurement,setting,value
CCGGCT,binding signal,FLI1,"1.75 fold enrichment (6-mer frequency, TF over GST control)"
same,binding signal,ELK1,"1.62 fold enrichment (6-mer frequency, TF over GST control)"
same,binding signal,GABPA,"1.65 fold enrichment (6-mer frequency, TF over GST control)"
same,binding signal,ERG,"1.74 fold enrichment (6-mer frequency, TF over GST control)"
same,binding signal,ELF1,"1.68 fold enrichment (6-mer frequency, TF over GST control)"
same,binding signal,EHF,"1.77 fold enrichment (6-mer frequency, TF over GST control)"
same,binding signal,SPI1,"1.73 fold enrichment (6-mer frequency, TF over GST control)"
same,binding signal,SPIB,"1.91 fold enrichment (6-mer frequency, TF over GST control)"
same,binding signal,ELK3,"1.62 fold enrichment (6-mer frequency, TF over GST control)"
same,binding signal,FEV,"1.8 fold enrichment (6-mer frequency, TF over GST control)"
same,binding signal,ETV5,"1.89 fold enrichment (6-mer frequency, TF over GST control)"
same,binding signal,HSF1,"1.3 fold enrichment (6-mer frequency, TF over GST control)"
same,binding signal,SPIC,"1.46 fold enrichment (6-mer frequency, TF over GST control)"
same,binding signal,ELF4,"1.68 fold enrichment (6-mer frequency, TF over GST control)"
same,binding signal,ELK4,"1.53 fold enrichment (6-mer frequency, TF over GST control)"
same,binding signal,ETV2,"1.84 fold enrichment (6-mer frequency, TF over GST control)"
same,binding signal,ELF3,"1.8 fold enrichment (6-mer frequency, TF over GST control)"
same,binding signal,CRX,"1.6 fold enrichment (6-mer frequency, TF over GST control)"
same,binding signal,ETV1,"1.81 fold enrichment (6-mer frequency, TF over GST control)"
